# According to PubChem BioAssay (NCI):
# Compounds without any hit were thinned out: in the full panel of roughly 83,000, 20% have a hit.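 Method: cells in 96-well plates; compound added at one concentration; 48 h incubation; percent growth measured; values under 10 scored active.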 Unmarked numbers belong to inactive results. Calls of active or inactive are those of the source.
# What was measured:
# Test in all cases: NCI-60 one-dose screen, 48 h (100 = growth as untreated, 0 = no growth, -100 = all killed)
# Settings in all cases: 10 µM
# [1] = test system: BT-549 breast
# [2] = test system: MDA-MB-435 melanoma
# [3] = test system: SW-620 colon
# [4] = test system: MCF7 breast
# [5] = test system: HCT-116 colon
# [6] = test system: HCC-2998 colon
# [7] = test system: KM12 colon
Compound,growth [1],growth [2],growth [3],growth [4],growth [5],growth [6],growth [7]
COc1cc(Cl)cc(-c2nn(-c3cccc(NC(=O)Nc4ccc(Cl)c(Cl)c4)c3)cc2-c2ccncc2)c1,29.4%,0.46% (active),13.3%,4.66% (active),9.22% (active),26.7%,14.3%
O=C(Nc1cccc(-n2cc(-c3ccncc3)c(-c3cc(O)cc(Cl)c3)n2)c1)Nc1ccc(Cl)c(C(F)(F)F)c1,47.6%,9.57% (active),-33.6% (active),13.4%,6.95% (active),34.3%,15.1%
COc1ccc(NC(=O)Cc2nc3nc4sc(C)c(C)c4c(=O)n3[nH]2)cc1,103%,105%,104%,96%,101%,98.1%,104%
CCN(CC)CCCOCCCNc1cc(OC)cc2cccnc12,103%,112%,99.9%,-3.69% (active),94.5%,83.9%,102%
COc1ccc(/C=C/C(C)=N/OCC(=O)O)cc1,98.6%,114%,107%,100%,96.9%,105%,106%
CC(C)(C)NC/C(=C\c1ccccc1)C(=O)c1ccccc1,15.8%,4.28% (active),-30.6% (active),7.56% (active),-95.3% (active),-78.6% (active),14%
CCN(CC)CCCC(C)Nc1ccc2ccc(Cl)cc2n1 (stereo unspecified),96.2%,109%,97.9%,99.6%,92.2%,92.8%,104%
CCN1CCC2(CC1)OC(c1ccccc1)C(c1ccccc1)O2 (stereo unspecified),110%,114%,102%,99.6%,95.1%,113%,115%
N=c1nc(N)ncn1-c1ccccc1,107%,107%,107%,92.4%,97.4%,101%,108%
c1ccc(CSc2nnc3c4c5c(sc4nc(-c4cccnc4)n23)CCCCCC5)cc1,41.1%,19.1%,55.3%,37.6%,29.3%,46.5%,34.4%
CC(=O)OCc1cc(-c2nc3ccccc3[nH]c2=O)nn1-c1ccc(Cl)cc1,102%,99.7%,111%,85.9%,100%,87%,108%
Cn1c([N+](=O)[O-])cnc1/C=C1\Oc2cc(Cl)ccc2C1=O,-32.6% (active),-78% (active),-47.3% (active),19%,3.24% (active),4.36% (active),1.65% (active)
COc1ccc(Nc2nc3ccc(NC(=O)NC4CCCCC4)cc3[nH]c2=O)cc1,87.7%,105%,108%,83%,102%,104%,87.1%
O=c1[nH]c2ccc(Cl)cc2c2ccccc12,100%,72.1%,102%,93.1%,38.4%,52.4%,65.2%
CC(=O)N(C)c1ccc(Nc2ccc(Nc3ccc(N(C)C(C)=O)cc3)c3c2C(=O)c2ccccc2C3=O)cc1,84.4%,101%,84.1%,52%,73.5%,89.6%,71.1%
O=C(Nc1nc2ccc(F)cc2s1)c1cc(-c2ccc(F)cc2)n2nc(-c3ccccc3)cc2n1,88%,62.7%,62.4%,80.6%,79.1%,99.8%,65.9%
CC(C)(Cl)CCC1=C(Cl)C(=O)c2ccccc2C1=O,66.5%,66.4%,7.89% (active),-0.254% (active),17.2%,74.3%,35.7%
CC(=O)[C@H]1CC[C@H]2[C@@H]3CCC4=CC(=O)C=C[C@]4(C)[C@H]3CC[C@]12C,98%,98.7%,108%,97.9%,85.6%,99.2%,107%
COc1cc(/C=C2\CCCC3=C2N=C2SC=NN2C3c2cc(OC)c(OC)c(OC)c2)cc(OC)c1OC (stereo unspecified),37.9%,-13.2% (active),18.5%,27.4%,-23.5% (active),4.77% (active),-23.5% (active)
CCOC(=O)C(CSC(c1ccccc1)(c1ccccc1)c1ccccc1)NC(=O)C(CSC(c1ccccc1)(c1ccccc1)c1ccccc1)NC(c1ccccc1)(c1ccccc1)c1ccccc1 (stereo unspecified),109%,86.1%,104%,95%,108%,113%,111%
Nc1nc(Nc2ccccc2)n[nH]1,88.8%,99.2%,107%,95.8%,97.7%,98.1%,107%
CN1CCC(CNc2cc(C3(C(=O)Nc4cc(C(=O)Nc5ccc(Cl)c(C(F)(F)F)c5)ccc4F)CC3)ncn2)CC1,52.5%,-53.1% (active),-9.83% (active),-43% (active),8.41% (active),22.8%,36.1%
O=C(N/N=C\c1cc(Cl)ccc1[N+](=O)[O-])c1ccco1,101%,100%,102%,57%,113%,103%,102%
Cc1ccc(NC(=O)CSc2nc3ccccc3c(=O)n2CCc2ccccc2)c(C(=O)O)c1,96.8%,97.3%,109%,93.8%,92.7%,113%,110%

Compound,growth [1],growth [2],growth [3],growth [4],growth [5],growth [6],growth [7]
COc1ccc(Nc2cc(C)nc(NCCCNc3ccnc4cc(Cl)ccc34)n2)cc1,-82.9% (active),-92.4% (active),-56.7% (active),-48.8% (active),-96.6% (active),-70% (active),20%
CCCCCCNC(=O)Oc1ccc(/C(=C(/CC)Cc2ccccc2)c2ccc(OCCN3CCCCC3)cc2)cc1,97.4%,89%,79.1%,28.8%,62.8%,87.3%,84%
Clc1ccccc1N=Cc1ccc2c(c1)OCO2,78.2%,99.8%,114%,90.5%,103%,103%,98.8%
COc1cc(-c2cc(/C=C3\C(=O)Nc4ccc(Cl)cc43)[nH]n2)cc(OC)c1OC,27.1%,10.3%,27.3%,0.175% (active),4.26% (active),73.2%,7.16% (active)
Nc1cc2c(cc1Cl)-c1ccc([N+](=O)[O-])cc1/C2=N\O,89%,51.3%,38.6%,79.2%,43.2%,97.3%,65%
COc1cc(-c2cc(/C=C/C(=O)c3ccc(F)c(F)c3)[nH]n2)cc(OC)c1OC,94.2%,51.7%,67.2%,48.3%,29.3%,87.1%,41%
N#Cc1ncc(-c2ccc(C(F)(F)F)cc2)c(NCc2cc(C(F)(F)F)cc(C(F)(F)F)c2)n1,21.8%,12.2%,14.5%,8.58% (active),7.85% (active),45%,10.2%
COc1cc(Cl)cc(-c2nn(-c3cccc(NC(=O)c4ccc(N5CCOCC5)c(C(F)(F)F)c4)c3)cc2-c2ccncc2)c1,73%,63.4%,69.2%,45.3%,47.7%,52.3%,38.4%
COc1cc(OC)cc(-c2cncn2-c2ccc(-c3nc4cc(OC)cc(OC)c4s3)cc2)c1,46.6%,-16.3% (active),48.2%,20.9%,36.8%,70.2%,38.5%
O=C(c1ccc(Cl)cc1Cl)N1CCOCC1,92.3%,104%,102%,97.6%,93.8%,106%,110%
CC1(C)CCC(=NNC(N)=S)CC1,125%,111%,105%,99.4%,94.6%,101%,105%
N=C1c2nc3n(c2C(=O)c2nc4n(c21)CCCC4)CCCC3,-37.2% (active),-82.5% (active),23.7%,-6.98% (active),65.8%,87.3%,66.7%
CN1c2ccccc2[C@]2(Cc3ccccc3)Cc3ccccc3N[C@H]12,122%,117%,101%,94.1%,91.8%,103%,104%
CCN(CC)CCCC(C)Nc1nc(-c2ccc(OC)cc2)nc2cc(Cl)ccc12 (stereo unspecified),75.6%,35%,80.9%,44.6%,47.1%,54.1%,66.3%
CCCCCC(=O)c1ccc(OCCCN2CCN(C(=O)OCC)CC2)cc1,91.4%,98.8%,93.2%,93%,75.6%,96.9%,94.4%
COc1cccc(C(=O)Nc2ccc(CN3CCc4nc5cc(OC)c(OC)cc5cc43)cc2)c1,65%,39.5%,59%,12%,38.9%,14.1%,16.4%
Cc1ccc(Nc2cc(C)nc(NCCCNc3ccnc4cc(Cl)ccc34)n2)cc1,-85.5% (active),-90% (active),-84.3% (active),-95% (active),-100% (active),-86.3% (active),-49.8% (active)
CCCCN(CCCC)CCCCCCCCC(O)c1cc2ccccc2c2ccccc12 (stereo unspecified),67.5%,67.3%,66.6%,28.7%,22.7%,61.5%,40.9%
NC(=O)SCC(=O)Nc1ccc(S(N)(=O)=O)cc1,111%,106%,99.2%,104%,109%,102%,101%
COc1cc(-c2cc(/C=C/C(=O)c3ccc(Cl)c(Cl)c3)[nH]n2)cc(OC)c1OC,71%,43%,60.7%,19.3%,36%,107%,26.2%
CS(=O)(=O)Nc1ccc(Nc2c3ccccc3nc3cc([N+](=O)[O-])ccc23)cc1,32.5%,39.7%,7.02% (active),2.38% (active),4.91% (active),32.3%,-35.7% (active)
Oc1[nH]c2ccc(Cl)cc2c1/C=c1/ccc2c(c1)N=C(c1cccs1)N=2,57.4%,39%,85.9%,10.1%,52.9%,88.6%,58%
Fc1cc(C(F)(F)F)ccc1-c1cncnc1NC1CCCCCC1,96%,104%,101%,92.3%,95.8%,107%,107%
O=C(O)C(SC(C(=O)O)c1ccccc1)c1ccccc1 (stereo unspecified),101%,116%,107%,96.3%,106%,103%,113%
